From PubChem BioAssay (Tox21)
Values joined by “and” are separate entries in the source; they are usually repeats but may differ in a detail not shown here. Identical values can stand only once. Results filed as inconclusive are left out. Where a call stands in place of a potency, no number is given. Values without a mark were called inactive. Active and inactive are the calls of the source. Calls come from the whole dose curve; as a rule, active = well fitted cell-killing curve with a large enough effect in the repeat runs; inconclusive = weak or mixed curves, or effect the other way; inactive = flat fitted curve, though single readings scatter.

test: qHTS RealTime-Glo MT Cell Viability Assay in HEK293 cells - 0 hour (AID 1224880); settings: RealTime-Glo luminescence; series mostly up to 76.8 µM; note: nearly all actives have a fitted effect of over 45% in size; for activity change, negative = cytotoxicity: top concentration of the series differs between compounds
From the text: U.S. Tox21 Program National Center for Advancing Translational Sciences [NCATS] NIH Chemical Genomics Center [NCGC] U.S. Environmental Protection Agency [EPA] National Institutes of Environmental Health Sciences [NIEHS] National Toxicology Program [NTP] U.S. Food and Drug Administration [FDA] Tox21 Assay Overview: Measure of cell viability is critical in the cell-base assay. Analysis of cell viability is necessary for the characterization of cell responses to cytotoxic drugs and environmental stress. A RealTime-Glo MT Cell Viability Assay to monitor cell viability in real time of continues cell culture during 40 hours of compound treatment was used to screen Tox21 10K library compounds in Hek293 cells. The RealTime-Glo MT Cell Viability Assay is a nonlytic, homogeneous, bioluminescent method to measure cell viability in real time using a simple, plate-based method. The assay involves adding NanoLuc luciferase and a cell-permeant prosubstrate to cells in culture. Viable cells reduce the proprietary prosubstrate to generate a substrate for NanoLuc luciferase. This substrate diffuses from cells into the surrounding culture medium, where it is rapidly used by the NanoLuc Enzyme to produce a luminescent signal. The signal correlates with the number of viable cells, making the assay well suited for cytotoxicity studies.
Tox21 Assay Protocol Summary: The mixture of Hek293 cell suspension and reagents were dispensed at 600cells/6 ul/well in 1536-well tissue culture treated black solid bottom plates using a Multidrop dispenser. After the assay plates were incubated at a 37 C/5% CO2 incubator for 5 hours, 23 nL of compounds dissolved in DMSO, positive and negative controls was transferred to the assay plate by a pintool work station. The plates were incubated at 37 C for 40 hours. The luminescence intensity were measured at 0h, 8h, 16h, 24h, 32h and 40h time points using ViewLux plate reader during compound treatment.
Potency is the fitted concentration of half-maximal effect.

Structure (SMILES) | Potency | activity change, negative = cytotoxicity
CCC(CO)(CO)COCC(CC)(CO)CO | inactive | 
CC(C)(C)NCC(O)COc1ccccc1OCC1CCCO1 (stereo not given) | inactive | 
CCCCC/C=C/CC1CC(=O)OC1=O (stereo not given) | inactive | 
CCC(=O)/C=C/C1C(C)=CCCC1(C)C (stereo not given) | inactive | 
C1COC(NC(C2CC2)C2CC2)=N1 | inactive | 
OCCN1CCNCC1 | inactive | 
COC(=O)[C@H]1[C@H]2C[C@@H]3c4[nH]c5cc(OC)ccc5c4CCN3C[C@H]2C[C@@H](OC(=O)c2cc(OC)c(OC)c(OC)c2)[C@@H]1OC | inactive | 
O=C(O)Cn1cnnn1 | inactive | 
O=C1NCC2(CCN(CCc3ccccc3)CC2)O1 | inactive | 
CCCNC(C)C(=O)Nc1ccccc1C (stereo not given) | inactive | 
COc1ccc(Cc2cnc(N)nc2N)cc1OC | inactive | 
CN(C)c1ccc(C(=C2C=CC(=[N+](C)C)C=C2)c2ccccc2)cc1 | inactive | 
Cc1c(O)cccc1C(=O)N[C@@H](CSc1ccccc1)[C@H](O)CN1C[C@H]2CCCC[C@H]2C[C@H]1C(=O)NC(C)(C)C | inactive | 
CCCCCCCCCCCC[N+](C)(C)C | inactive | 
O=C(O)c1cc(Cl)cc(Cl)c1 | inactive | 
O=C(O)c1cccc(C(=O)O)c1 | inactive | 
CCOc1ccccc1C(N)=O | inactive | 
c1cc(C(c2ccc(OCC3CO3)cc2)C(c2ccc(OCC3CO3)cc2)c2ccc(OCC3CO3)cc2)ccc1OCC1CO1 (stereo not given) | inactive | 
CC(C(O)c1ccc(O)cc1)N1CCC(Cc2ccccc2)CC1 (stereo not given) | inactive | 
CCCCCC(=O)O[C@]1(C(C)=O)CC[C@H]2[C@@H]3CCC4=CC(=O)CC[C@]4(C)[C@H]3CC[C@@]21C | inactive | 

Structure (SMILES) | Potency | activity change, negative = cytotoxicity
C[N+]1([O-])CCOCC1 | inactive | 
OCC(CO)N[C@H]1C[C@](O)(CO)[C@@H](O)[C@H](O)[C@H]1O | inactive | 
c1ccc2cc3c(ccc4ccccc43)cc2c1 | inactive | 
O=C(O)CCc1ccccc1 | inactive | 
CC(=O)O[C@]1(C(C)=O)CC[C@H]2[C@@H]3C[C@H](C)C4=CC(=O)CC[C@]4(C)[C@H]3CC[C@@]21C | 691 nM (active) and 756 nM (active) | 
CCCN[C@H]1CCc2nc(N)sc2C1 | inactive | 
O=C(O)c1cn(-c2ccc(F)cc2)c2cc(N3CCNCC3)c(F)cc2c1=O | inactive | 
O=C(OCc1ccccc1)c1ccc(O)cc1 | inactive | 
Nc1cc(S(=O)(=O)O)cc2cc(S(=O)(=O)O)cc(O)c12 | inactive | 
CC(C)CCOCc1ccccc1 | inactive | 
NC(N)=NC(=O)Cc1c(Cl)cccc1Cl | inactive | 
N[C@@H]1CONC1=O | inactive | 
O=c1n(CC2CO2)c(=O)n(CC2CO2)c(=O)n1CC1CO1 (stereo not given) | inactive | 
CN(C)c1ccc2nc3ccc(=[N+](C)C)cc-3sc2c1 | inactive | 
Nc1nc2ccccc2[nH]1 | inactive | 
CCc1cc(C(C)(C)C)c(O)c(C(C)(C)C)c1 | inactive | 
CCCCCCCCCCCCCCCCCl |  | 2.19% [at 15.8 µM]
Oc1ccc(Cl)cc1Cc1cc(Cl)ccc1O | inactive | 
CC(=O)C1=C(C)[C@@H]2C[C@@]3(C1)[C@H](C)CC[C@H]3C2(C)C | inactive | 
BrC1CCC(Br)C(Br)CCC(Br)C(Br)CCC1Br (stereo not given) | inactive | 
